{"source": "PubChem BioAssay (Tox21)", "key": {"[1]": {"target": "Acetylcholinesterase (Homo sapiens) (UniProt P22303)", "sequence (P22303 whole entry, looked up)": "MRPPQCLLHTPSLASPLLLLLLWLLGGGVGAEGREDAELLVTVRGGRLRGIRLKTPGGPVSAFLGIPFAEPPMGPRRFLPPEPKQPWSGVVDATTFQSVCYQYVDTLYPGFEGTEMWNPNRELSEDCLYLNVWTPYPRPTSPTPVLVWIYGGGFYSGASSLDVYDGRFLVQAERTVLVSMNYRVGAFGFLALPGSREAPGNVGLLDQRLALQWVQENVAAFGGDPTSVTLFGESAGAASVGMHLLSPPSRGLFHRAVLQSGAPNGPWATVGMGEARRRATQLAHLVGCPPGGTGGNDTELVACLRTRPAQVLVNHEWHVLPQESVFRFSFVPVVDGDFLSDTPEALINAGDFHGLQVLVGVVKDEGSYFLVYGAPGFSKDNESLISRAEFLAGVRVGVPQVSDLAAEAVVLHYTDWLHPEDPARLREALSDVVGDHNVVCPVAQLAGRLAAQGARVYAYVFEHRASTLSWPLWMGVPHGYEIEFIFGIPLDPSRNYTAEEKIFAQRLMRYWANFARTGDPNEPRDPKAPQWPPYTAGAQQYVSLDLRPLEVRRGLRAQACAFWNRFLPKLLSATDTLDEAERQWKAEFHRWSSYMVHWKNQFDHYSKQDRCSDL", "assay": "Acetylcholinesterase (AChE) small molecule antagonists: enzyme-based qHTS assay (AID 1347397; calls by dose curve; note: nearly all actives have a fitted effect of over 55% in size)", "conditions": "Potency: AChE enzyme activity inhibition; outcome: AChE enzyme activity inhibition; series mostly up to 115 µM", "method_in_brief": "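Absorbance-based detection of thiocholine with DTNB served as the read-out. Recombinant human AChE was exposed to compound for 30 min at RT before a 10 min RT incubation with acetylthiocholine.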"}, "[2]": {"target": "Acetylcholinesterase (Homo sapiens) (UniProt P22303)", "assay": "Acetylcholinesterase (AChE) small molecule antagonists: fluorescence cell-based qHTS assay (AID 1347398; calls by dose curve; note: nearly all actives have a fitted effect of over 50% in size)", "conditions": "SH-SY5Y cells; Potency: AChE activity; outcome: AChE activity; series mostly up to 115 µM", "method_in_brief": "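Fluorimetric cell-based assay: intact SH-SY5Y cells, 30 min compound preincubation at 37 C, acetylthiocholine substrate with thiol probe Thiolite Green, 40 min RT development, fluorescence 490/520 nm.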"}, "[3]": {"target": "Acetylcholinesterase (Homo sapiens) (UniProt P22303)", "assay": "Acetylcholinesterase (AChE) small molecule antagonists: enzyme-based qHTS assay with human liver microsomes (AID 1347399; calls by dose curve; note: nearly all actives have a fitted effect of over 60% in size)", "conditions": "Potency: qHTS inhibition; outcome: qHTS inhibition; series mostly up to 115 µM", "method_in_brief": "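Recombinant human AChE (50 mU/mL in the enzyme mix) and human liver microsomes (0.25 mg/mL final) were preincubated with compound and NADPH (0.25 mg/mL final) for 30 min at 37 C. Acetylthiocholine/DTNB was then added; thiocholine was read colorimetrically after 10 min at room temperature.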"}, "[4]": {"target": "Cytochrome P450 2D6 (Homo sapiens) (UniProt P10635)", "sequence (P10635 whole entry, looked up)": "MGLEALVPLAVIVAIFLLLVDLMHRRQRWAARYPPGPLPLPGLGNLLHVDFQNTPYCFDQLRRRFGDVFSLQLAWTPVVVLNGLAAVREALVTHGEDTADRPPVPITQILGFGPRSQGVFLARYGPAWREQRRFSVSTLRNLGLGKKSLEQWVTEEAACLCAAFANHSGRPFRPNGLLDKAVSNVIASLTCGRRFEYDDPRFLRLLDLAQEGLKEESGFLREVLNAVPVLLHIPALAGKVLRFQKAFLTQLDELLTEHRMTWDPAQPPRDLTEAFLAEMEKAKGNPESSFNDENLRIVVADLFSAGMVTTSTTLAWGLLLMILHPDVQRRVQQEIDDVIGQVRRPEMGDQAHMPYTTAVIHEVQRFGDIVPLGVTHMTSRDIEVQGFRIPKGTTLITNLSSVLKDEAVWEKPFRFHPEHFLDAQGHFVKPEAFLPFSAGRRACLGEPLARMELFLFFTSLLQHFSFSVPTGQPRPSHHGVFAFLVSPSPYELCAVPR", "assay": "Cytochrome P450 Family 2 Subfamily D Member 6 (CYP2D6) small molecule antagonists: luciferase reporter qHTS assay (AID 1671196); note: nearly all actives have a fitted effect of over 50% in size; note: potency is the fitted concentration of half-maximal effect", "conditions": "P450-Glo CYP2D6 enzyme assay, luciferin luminescence, 1 h; series mostly up to 115 µM", "method_in_brief": "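CYP2D6 enzyme–substrate mix was held with compound for 10 min at room temperature, then NADPH regeneration solution was added and the reaction ran 1 h at room temperature. Luciferin product was detected by luminescence after 20 min with detection reagent.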"}, "[5]": {"target": "Voltage-gated inwardly rectifying potassium channel KCNH2 (Homo sapiens) (UniProt Q12809)", "sequence (Q12809 whole entry, looked up)": "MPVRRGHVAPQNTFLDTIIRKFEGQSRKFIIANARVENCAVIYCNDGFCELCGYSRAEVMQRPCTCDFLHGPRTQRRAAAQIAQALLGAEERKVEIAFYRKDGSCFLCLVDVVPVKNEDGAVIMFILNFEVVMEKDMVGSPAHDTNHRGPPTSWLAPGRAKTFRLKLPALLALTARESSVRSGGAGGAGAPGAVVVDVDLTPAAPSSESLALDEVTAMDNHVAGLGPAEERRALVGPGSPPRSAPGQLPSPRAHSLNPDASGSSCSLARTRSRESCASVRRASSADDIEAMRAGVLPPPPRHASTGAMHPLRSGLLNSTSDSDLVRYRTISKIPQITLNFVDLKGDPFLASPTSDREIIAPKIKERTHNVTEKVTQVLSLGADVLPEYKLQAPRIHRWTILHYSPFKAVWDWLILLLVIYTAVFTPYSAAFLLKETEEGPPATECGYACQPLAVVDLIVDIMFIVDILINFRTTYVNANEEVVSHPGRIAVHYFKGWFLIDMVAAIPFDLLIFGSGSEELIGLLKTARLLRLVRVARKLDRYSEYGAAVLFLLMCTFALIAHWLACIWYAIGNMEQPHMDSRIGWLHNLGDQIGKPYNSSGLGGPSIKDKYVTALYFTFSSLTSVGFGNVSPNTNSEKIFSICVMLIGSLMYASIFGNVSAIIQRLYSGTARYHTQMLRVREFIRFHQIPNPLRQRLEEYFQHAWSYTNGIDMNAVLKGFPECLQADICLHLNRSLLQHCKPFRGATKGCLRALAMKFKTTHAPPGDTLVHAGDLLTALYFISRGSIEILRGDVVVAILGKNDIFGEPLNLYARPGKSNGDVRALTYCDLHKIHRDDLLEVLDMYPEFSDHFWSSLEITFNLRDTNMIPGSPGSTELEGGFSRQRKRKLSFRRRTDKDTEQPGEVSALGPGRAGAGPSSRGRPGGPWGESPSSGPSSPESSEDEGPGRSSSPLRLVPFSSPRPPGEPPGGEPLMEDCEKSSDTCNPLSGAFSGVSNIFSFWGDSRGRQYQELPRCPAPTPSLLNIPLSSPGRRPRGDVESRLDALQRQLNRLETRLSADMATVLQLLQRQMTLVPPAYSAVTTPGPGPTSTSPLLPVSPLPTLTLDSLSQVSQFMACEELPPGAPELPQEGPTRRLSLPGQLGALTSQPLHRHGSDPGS", "assay": "Human Ether-a-go-go-Related Gene (hERG) channel small molecule antagonists: fluorescence cell-based qHTS assay (AID 1671200); note: nearly all actives have a fitted effect of over 50% in size", "conditions": "hERG-U2OS cells, FluxOR thallium flux fluorescence; series mostly up to 76.8 µM", "method_in_brief": "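Fluorescence at 540 nm emission (480 nm excitation) was recorded kinetically for 2 min at 1-second intervals once the thallium-containing stimulus reached cells previously loaded with FluxOR II dye.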"}, "[6]": {"target": "Cytochrome P450 3A4 (Homo sapiens) (UniProt P08684)", "sequence (P08684 whole entry, looked up)": "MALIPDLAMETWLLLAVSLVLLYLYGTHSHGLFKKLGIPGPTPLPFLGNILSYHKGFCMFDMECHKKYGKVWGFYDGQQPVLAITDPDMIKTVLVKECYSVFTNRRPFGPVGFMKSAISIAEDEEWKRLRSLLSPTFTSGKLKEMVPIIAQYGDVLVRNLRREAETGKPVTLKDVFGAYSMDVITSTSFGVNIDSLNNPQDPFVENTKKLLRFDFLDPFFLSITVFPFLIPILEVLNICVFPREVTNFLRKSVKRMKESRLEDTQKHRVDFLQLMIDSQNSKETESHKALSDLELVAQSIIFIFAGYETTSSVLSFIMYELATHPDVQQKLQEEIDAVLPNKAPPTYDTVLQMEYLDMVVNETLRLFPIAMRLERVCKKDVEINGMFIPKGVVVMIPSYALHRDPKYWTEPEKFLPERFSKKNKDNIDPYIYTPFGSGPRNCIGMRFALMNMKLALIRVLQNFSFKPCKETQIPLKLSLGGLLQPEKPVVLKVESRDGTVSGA", "assay": "Cytochrome P450 Family 3 Subfamily A Member 4 (CYP3A4) small molecule antagonists: luciferase reporter qHTS assay (AID 1671201); note: nearly all actives have a fitted effect of over 50% in size", "conditions": "P450-Glo CYP3A4 enzyme, luciferin luminescence, 1 h; series mostly up to 115 µM", "method_in_brief": "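qHTS, 1536-well. CYP3A4 + proluciferin substrate, cpd 10 min RT → NADPH regen 1 h RT → detection reagent 20 min → luminescence (RLU). Ketoconazole positive control.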"}, "[7]": {"target": "Cytochrome P450 2C9 (Homo sapiens) (UniProt P11712)", "sequence (P11712 whole entry, looked up)": "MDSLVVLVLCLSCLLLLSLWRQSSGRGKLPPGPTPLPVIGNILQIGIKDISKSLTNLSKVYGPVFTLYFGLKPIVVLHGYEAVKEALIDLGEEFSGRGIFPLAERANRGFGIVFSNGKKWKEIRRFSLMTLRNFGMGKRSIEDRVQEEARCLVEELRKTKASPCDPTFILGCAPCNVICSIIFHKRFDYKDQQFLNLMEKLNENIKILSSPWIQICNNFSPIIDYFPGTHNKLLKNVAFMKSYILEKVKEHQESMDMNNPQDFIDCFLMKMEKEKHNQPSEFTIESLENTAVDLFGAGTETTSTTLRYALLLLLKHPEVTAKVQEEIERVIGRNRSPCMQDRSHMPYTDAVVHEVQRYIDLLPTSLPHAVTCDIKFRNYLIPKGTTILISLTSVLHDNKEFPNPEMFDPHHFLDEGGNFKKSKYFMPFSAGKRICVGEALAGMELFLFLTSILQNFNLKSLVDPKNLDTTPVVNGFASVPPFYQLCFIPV", "assay": "Cytochrome P450 Family 2 Subfamily C Member 9 (CYP2C9) small molecule antagonists: luciferase reporter qHTS assay (AID 1671198); note: nearly all actives have a fitted effect of over 50% in size; note: potency is the fitted concentration of half-maximal effect", "conditions": "P450-Glo CYP2C9 enzyme assay, luciferin luminescence; series mostly up to 115 µM", "method_in_brief": "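Enzyme-substrate mix preincubated with compound 10 min at room temperature; reaction started with NADPH regeneration solution, 1 h 37C. Luminescent luciferin product read after 20 min detection reagent.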"}, "[8]": {"target": "Cytochrome P450 1A2 (Homo sapiens) (UniProt P05177)", "sequence (P05177 whole entry, looked up)": "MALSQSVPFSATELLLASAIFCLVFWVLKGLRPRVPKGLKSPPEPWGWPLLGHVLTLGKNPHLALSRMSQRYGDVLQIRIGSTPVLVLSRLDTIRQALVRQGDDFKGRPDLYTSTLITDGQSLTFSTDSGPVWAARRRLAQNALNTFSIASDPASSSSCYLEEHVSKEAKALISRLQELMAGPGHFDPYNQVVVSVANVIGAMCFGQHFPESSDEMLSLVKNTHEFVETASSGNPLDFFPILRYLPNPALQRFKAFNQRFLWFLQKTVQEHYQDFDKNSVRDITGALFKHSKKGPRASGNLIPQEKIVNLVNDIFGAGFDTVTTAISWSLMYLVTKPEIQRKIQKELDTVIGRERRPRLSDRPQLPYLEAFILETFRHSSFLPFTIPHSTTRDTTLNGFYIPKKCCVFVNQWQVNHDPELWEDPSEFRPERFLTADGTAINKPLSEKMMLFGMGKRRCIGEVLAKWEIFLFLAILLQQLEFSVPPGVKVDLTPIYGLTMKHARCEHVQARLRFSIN", "assay": "Cytochrome P450 Family 1 Subfamily A Member 2 (CYP1A2) small molecule antagonists: luciferase reporter qHTS assay (AID 1671199); note: nearly all actives have a fitted effect of over 50% in size; note: potency is the fitted concentration of half-maximal effect", "conditions": "P450-Glo CYP1A2 enzyme, luciferin luminescence, 1 h; series mostly up to 115 µM", "method_in_brief": "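Human CYP1A2 activity measured with a P450-Glo proluciferin substrate; compounds in DMSO preincubated 10 min at room temperature with enzyme-substrate mix, then NADPH regeneration system added for 1 h. Luciferin detection reagent, 20 min, luminescence read.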"}, "[9]": {"target": "Cytochrome P450 2C19 (Homo sapiens) (UniProt P33261)", "sequence (P33261 whole entry, looked up)": "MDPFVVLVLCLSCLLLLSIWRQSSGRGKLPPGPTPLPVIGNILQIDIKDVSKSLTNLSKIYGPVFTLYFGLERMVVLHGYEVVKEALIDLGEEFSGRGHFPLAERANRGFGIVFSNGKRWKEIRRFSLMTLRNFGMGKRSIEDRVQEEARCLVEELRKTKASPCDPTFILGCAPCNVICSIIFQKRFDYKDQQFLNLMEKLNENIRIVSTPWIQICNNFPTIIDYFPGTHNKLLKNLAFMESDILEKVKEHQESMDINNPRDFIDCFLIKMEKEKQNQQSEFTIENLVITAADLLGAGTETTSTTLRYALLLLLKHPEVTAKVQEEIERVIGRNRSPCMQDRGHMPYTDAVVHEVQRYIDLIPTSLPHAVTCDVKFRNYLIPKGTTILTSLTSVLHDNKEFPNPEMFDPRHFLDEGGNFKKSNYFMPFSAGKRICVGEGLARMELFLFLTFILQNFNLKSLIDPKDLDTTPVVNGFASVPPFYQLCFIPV", "assay": "Cytochrome P450 Family 2 Subfamily C Member 19 (CYP2C19) small molecule antagonists: luciferase reporter qHTS assay (AID 1671197); note: nearly all actives have a fitted effect of over 65% in size", "conditions": "P450-Glo CYP2C19 enzyme, luciferin luminescence, 1 h; series mostly up to 115 µM", "method_in_brief": "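CYP2C19 P450-Glo, 1536-well qHTS. Cpd + enzyme/proluciferin substrate 10 min RT; + NADPH regen, 37C 1 h; stop with luciferin detection reagent, 20 min RT, luminescence (RLU). Pos ctrl ketoconazole.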"}}, "note": "Records with an inconclusive call do not appear. A call without a number means that no potency is given here. Active and inactive are the calls of the source. Unless noted, calls come from the whole dose curve; as a rule, active = well fitted curve in the direction sought with a large enough effect in the repeat runs; inconclusive = weak or mixed curves; inactive = no such curve, though single readings can be large; an effect the other way counts as inactive or inconclusive.", "data": [{"smiles": "O=c1[nH]c2ccccc2n1C1CCNCC1", "values": [{"measurement": "Potency", "setting": "[1]", "value": "inactive"}, {"measurement": "Potency", "setting": "[2]", "value": "inactive"}, {"measurement": "Potency", "setting": "[3]", "value": "inactive"}, {"measurement": "Potency", "setting": "[4]", "value": "30.9 µM (active)"}, {"measurement": "Potency", "setting": "[5]", "value": "inactive"}, {"measurement": "Potency", "setting": "[6]", "value": "inactive"}]}, {"smiles": "CCCCCCCCBr", "values": [{"measurement": "Potency", "setting": "[1]", "value": "inactive"}, {"measurement": "Potency", "setting": "[2]", "value": "inactive"}, {"measurement": "Potency", "setting": "[3]", "value": "inactive"}, {"measurement": "Potency", "setting": "[4]", "value": "inactive"}, {"measurement": "Potency", "setting": "[7]", "value": "inactive"}, {"measurement": "Potency", "setting": "[5]", "value": "inactive"}, {"measurement": "Potency", "setting": "[6]", "value": "inactive"}]}, {"smiles": "COC(=O)c1ccc(CBr)cc1", "values": [{"measurement": "Potency", "setting": "[1]", "value": "inactive"}, {"measurement": "Potency", "setting": "[2]", "value": "inactive"}, {"measurement": "Potency", "setting": "[3]", "value": "inactive"}, {"measurement": "Potency", "setting": "[4]", "value": "64 µM (active)"}, {"measurement": "Potency", "setting": "[8]", "value": "36 µM (active)"}, {"measurement": "Potency", "setting": "[5]", "value": "inactive"}]}, {"smiles": "CN(CCO)CCO", "values": [{"measurement": "Potency", "setting": "[1]", "value": "inactive"}, {"measurement": "Potency", "setting": "[2]", "value": "inactive"}, {"measurement": "Potency", "setting": "[3]", "value": "inactive"}, {"measurement": "Potency", "setting": "[7]", "value": "inactive"}, {"measurement": "Potency", "setting": "[5]", "value": "inactive"}, {"measurement": "Potency", "setting": "[6]", "value": "inactive"}]}, {"smiles": "C=C(Cl)CCl", "values": [{"measurement": "Potency", "setting": "[1]", "value": "inactive"}, {"measurement": "Potency", "setting": "[2]", "value": "inactive"}, {"measurement": "Potency", "setting": "[3]", "value": "inactive"}, {"measurement": "Potency", "setting": "[4]", "value": "inactive"}, {"measurement": "Potency", "setting": "[7]", "value": "inactive"}, {"measurement": "Potency", "setting": "[5]", "value": "inactive"}, {"measurement": "Potency", "setting": "[6]", "value": "inactive"}]}, {"smiles": "O=C(Cl)C(Cl)(Cl)Cl", "values": [{"measurement": "Potency", "setting": "[1]", "value": "inactive"}, {"measurement": "Potency", "setting": "[2]", "value": "inactive"}, {"measurement": "Potency", "setting": "[3]", "value": "inactive"}, {"measurement": "Potency", "setting": "[7]", "value": "inactive"}, {"measurement": "Potency", "setting": "[8]", "value": "inactive"}, {"measurement": "Potency", "setting": "[5]", "value": "inactive"}, {"measurement": "Potency", "setting": "[6]", "value": "inactive"}]}, {"smiles": "O=P(O)(O)c1ccccc1", "values": [{"measurement": "Potency", "setting": "[1]", "value": "inactive"}, {"measurement": "Potency", "setting": "[2]", "value": "inactive"}, {"measurement": "Potency", "setting": "[3]", "value": "inactive"}, {"measurement": "Potency", "setting": "[9]", "value": "inactive"}, {"measurement": "Potency", "setting": "[7]", "value": "inactive"}, {"measurement": "Potency", "setting": "[5]", "value": "inactive"}, {"measurement": "Potency", "setting": "[6]", "value": "inactive"}]}, {"smiles": "CCN(CC)C1CCCCC1", "values": [{"measurement": "Potency", "setting": "[1]", "value": "inactive"}, {"measurement": "Potency", "setting": "[2]", "value": "inactive"}, {"measurement": "Potency", "setting": "[3]", "value": "inactive"}, {"measurement": "Potency", "setting": "[4]", "value": "inactive"}, {"measurement": "Potency", "setting": "[7]", "value": "inactive"}, {"measurement": "Potency", "setting": "[5]", "value": "inactive"}, {"measurement": "Potency", "setting": "[6]", "value": "inactive"}]}, {"smiles": "CC(=NC#N)N(C)Cc1ccc(Cl)nc1", "values": [{"measurement": "Potency", "setting": "[1]", "value": "inactive"}, {"measurement": "Potency", "setting": "[2]", "value": "inactive"}, {"measurement": "Potency", "setting": "[3]", "value": "inactive"}, {"measurement": "Potency", "setting": "[4]", "value": "inactive"}, {"measurement": "Potency", "setting": "[8]", "value": "inactive"}, {"measurement": "Potency", "setting": "[5]", "value": "inactive"}, {"measurement": "Potency", "setting": "[6]", "value": "inactive"}]}, {"smiles": "CCN[C@H](C)Cc1cccc(C(F)(F)F)c1", "values": [{"measurement": "Potency", "setting": "[1]", "value": "inactive"}, {"measurement": "Potency", "setting": "[2]", "value": "inactive"}, {"measurement": "Potency", "setting": "[3]", "value": "inactive"}, {"measurement": "Potency", "setting": "[4]", "value": "2.24 µM (active)"}, {"measurement": "Potency", "setting": "[7]", "value": "inactive"}, {"measurement": "Potency", "setting": "[5]", "value": "inactive"}, {"measurement": "Potency", "setting": "[6]", "value": "inactive"}]}, {"smiles": "COC1=CC(=O)O[C@@H](/C=C/c2ccccc2)C1", "values": [{"measurement": "Potency", "setting": "[1]", "value": "inactive"}, {"measurement": "Potency", "setting": "[2]", "value": "inactive"}, {"measurement": "Potency", "setting": "[3]", "value": "inactive"}, {"measurement": "Potency", "setting": "[7]", "value": "32.2 µM (active)"}, {"measurement": "Potency", "setting": "[8]", "value": "28.7 µM (active)"}, {"measurement": "Potency", "setting": "[5]", "value": "inactive"}, {"measurement": "Potency", "setting": "[6]", "value": "inactive"}]}]}
